# Compound activity as filed in PubChem BioAssay.
# TDP1 cell CPT – DT40-hTDP1 cell growth loss with CPT | Potency, µM (top dose mostly 46.2 µM), for inactives: at the top dose activity change, negative = growth inhibition, most hits filed as inhibitors | chicken DT40 Tdp1-/-;hTDP1 cells + 20 nM CPT, ATP luminescence, 48 h | 420,000 compounds, 12% hits; further: potency means the concentration at half of the fitted maximal effect; nearly all actives have a fitted effect of over 55% in size
#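 Cell growth measured by CellTiter-Glo luminescence after a minimum 48 h, 37 C compound exposure with 20 nM CPT in Tdp1-knockout DT40 cells stably expressing hTDP1, seeded 400/well; qHTS titration format.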
# HT1080 IDH1KD tx – kills HT-1080 cells with IDH1 knockdown; 360,000 compounds, 2% hits; Potency, µM (highest dose often 46.1 µM), for inactives: at the highest dose activity, negative = toxicity, hits mostly cytotoxic; HT-1080 IDH1 knockdown viability, ATP luminescence, 48 h;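 further: potency means the concentration at half of the fitted maximal effect; 0% = DMSO wells and -100% = cell-free medium wells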
#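 After a 2 h attachment period, IDH1KD HT-1080 cells took pin-transferred compound for 48 h at 37 °C; ATP-based luminescence after 10 min room-temperature reagent incubation reported viability.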
# TDP1 cell noCPT – qHTS for Inhibitors of human tyrosyl-DNA phosphodiesterase 1 (TDP1): qHTS in cells in absence of CPT; 420,000 compounds, 15% hits; AID 686978, 2013; Potency, µM (titrated, usually from 46.2 µM), without a hit: at the highest dose activity change, negative = growth inhibition, actives largely listed as inhibitors; DT40 Tdp1-/- hTDP1 cells, no CPT, ATP luminescence, 48 h; further: potency means the concentration at half of the fitted maximal effect; nearly all actives have a fitted effect of over 55% in size
#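 Growth of hTDP1-complemented DT40 Tdp1-knockout cells is measured by ATP luminescence after at least 48 hr compound exposure at 37 °C, with DMSO substituting for the 20 nM CPT used in the parallel screen.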
# IL-1B inflam inh – blocks inflammasome-driven IL-1 beta release; THP-1 LPS/ATP IL-1B secretion, AlphaLISA, 16 h; stronger effect = lower value; activity change, % at 57.5 µM; 360,000 compounds, 4.7% hits; AID 743279; in the data active means activity change below about -50%; inconclusive means mostly about -30% to -49%
#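 THP-1 cells pretreated 1 hr with compounds (up to 57.5 uM final), then stimulated with LPS (250 ng/mL final) plus ATP (1.25 mM final); secreted IL-1B measured by AlphaLISA after 16 hr, decreased signal indicating inhibition.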
# HT1080-NT tox – kills 2HG-producing HT-1080-NT fibrosarcoma cells. AID 686970. HT-1080-NT fibrosarcoma viability, CellTiter-Glo ATP luminescence, 48 h. Potency, µM (highest dose often 46.1 µM), without a hit: at the top dose activity, negative = less viability, hits mostly cytotoxic. 360,000 compounds, 1.6% hits;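 further: NT is the 2HG producing partner of a matched IDH1 knockdown line; potency means the concentration at half of the fitted maximal effect; 0% = DMSO-treated cells and -100% = media-only wells without cells; nearly all actives have a fitted effect of over 55% in size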
#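 Luminescent CellTiter-Glo readout after 48 hours of compound exposure at 37 degrees C defined viability of HT-1080-NT cells. Activity was normalized to DMSO wells and cell-free media wells; concentration-response curves were fitted and assigned curve classes.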
# Active calls of the source: *; ? = inconclusive; . = no result shown. This is a sample that favours compounds with a hit; in the whole collection about 19% have one here. Unless noted, the call rests on the fitted dose curve; in most records, active means well fitted curve in the direction sought with a large enough effect; inconclusive means small, poorly fitted or top-dose-only effect, or another doubt; inactive means no such curve, though single readings can be large; an effect the other way counts as inactive or inconclusive. Unless noted, on the % scale 0 is the no-effect control and ±100 the full control effect.
SMILES,TDP1 cell CPT,HT1080 IDH1KD tx,TDP1 cell noCPT,IL-1B inflam inh,HT1080-NT tox
COc1ccc(C2=NOC(C(=O)N3CCN(c4ccccc4OC)CC3)C2)cc1 (stereo unspecified),16.4µM*,-0.4%,23.1µM*,20.4,13.5%
O=C[C@H](O)[C@@H](O)[C@H](O[C@H]1O[C@H](CO)[C@@H](O[C@H]2O[C@H](CO)[C@@H](O)[C@H](O)[C@H]2O)[C@H](O)[C@H]1O)[C@H](O)CO,-6.3%,.,-1.8%,.,.
COc1ccc(-c2cc3c(=O)n(CC(=O)N4CCCCC4)ncn3n2)cc1,-18.7%,11.8%,4.9%,-11.4,27.0%
COc1ccc(S(=O)(=O)Nc2ccc3c(c2)C(=O)N([C@H](C)CO)C[C@H](C)[C@@H](CN(C)C(=O)Nc2ccc(C(F)(F)F)cc2)OCCCC[C@H](C)O3)cc1,?,-11.6%,23.1µM*,?,-21.7%
CC(=O)NC(c1ccccc1)c1nc(-c2ccc(Cl)cc2)cs1 (stereo unspecified),?,-6.5%,?,-13.0,-1.1%
CC(O)CNc1nc2c(c(=O)n(C)c(=O)n2C)n1CCc1ccccc1 (stereo unspecified),?,-18.2%,16.4µM*,26.8,1.1%
COc1ccc(C=C2C=C(C(C)(C)C)C(=O)C(C(C)(C)C)=C2)cc1OC,?,18.4µM*,7.31µM*,-95.6*,11.6µM*
CCOC(=O)N1CCN(S(=O)(=O)c2ccc(OCC(=O)OC)c(Cl)c2)CC1,-0.3%,9.9%,-3.8%,-91.3*,-2.6%
C/C(=N\N=C1\NC(=O)C(CC(=O)Nc2ccccc2F)S1)C1CCCCC1 (stereo unspecified),6.8%,3.8%,-11.5%,-13.2,-10.7%
Cc1nc2ccccc2c2ncccc12,-0.5%,-3.3%,0.5%,-1.6,2.4%
Cc1cc(=O)oc2c(C(=O)/C=C\c3cccs3)c(O)ccc12,?,20.6µM*,?,-98.9*,?
Cc1cc(NC(=O)c2cc(-c3ccncc3)nc3c(C)cccc23)no1,4.11µM*,3.66µM*,2.91µM*,37.2,5.8µM*
CC(Sc1ncnc2sc(-c3ccccc3)cc12)C(=O)NCC1CCCO1 (stereo unspecified),?,?,23.1µM*,-25.6,-11.1%
Cc1cc(C)cc(NC(=S)N(CCN2CCCCC2)Cc2ccco2)c1,?,-1.1%,?,-12.2,-10.3%
O=C(/C=C1\NC2(CCCC2)Cc2ccccc21)N1CCOCC1,11.6µM*,?,11.6µM*,-15.0,?
Cc1ccc(-c2nnc3sc(C4COc5ccccc5O4)nn23)cc1 (stereo unspecified),?,2.6%,23.1µM*,-19.1,-3.8%
CC(=O)O[C@H]1C[C@@]2(C)[C@@H](C[C@@H](O)[C@H]3[C@@]4(C)CC[C@@H](O)[C@@H](C)[C@@H]4CC[C@@]32C)/C1=C(\CCC=C(C)C)C(=O)O,?,?,?,-2.5,-25.1%
CC1CCC(NC(=O)C2CCC(CNS(=O)(=O)c3cccc4nsnc34)CC2)CC1 (stereo unspecified),-29.1%,0.0%,?,22.0,-2.5%
COc1ccc(Cl)cc1C=CC=Nc1ccccc1O,23.1µM*,-17.9%,18.4µM*,?,-13.3%
COc1nc(NCCO)nc(Nc2ccccc2F)n1,9.5%,0.7%,4.4%,15.4,4.9%
O=C(CSc1nccn1Cc1ccc(F)cc1)Nc1ccc2c(c1)OCCO2,-6.7%,.,-1.2%,.,.
CCCCCCC(=O)N(O)C1CC(=O)N(c2ccc(Cl)cc2)C1=O (stereo unspecified),2.31µM*,-1.2%,2.91µM*,-50.8*,1.8%
CCOC(=O)c1sc(SCC(=O)Nc2ccc(N(C)C)cc2)nc1N,-6.3%,?,-22.0%,-66.6*,-0.9%
Cc1ccc2[nH]c(=O)c(CN(Cc3cccnc3)Cc3nnnn3CCN3CCOCC3)cc2c1,?,8.1%,20.6µM*,7.7,21.1%
CCN(CC)C(=O)NC1CC(=O)N(c2ccc(OC)cc2)C1 (stereo unspecified),-20.8%,6.0%,-8.0%,9.1,12.2%
Cc1cccc2sc(NNC(=O)C3COc4ccccc4O3)nc12 (stereo unspecified),?,-4.8%,?,-26.5,-3.5%
CCCOc1ccc2oc(=O)c3c(c2c1)CCCN3C(=O)CN(C)Cc1ccccc1,?,-12.0%,20.6µM*,-2.9,-14.8%
